The text below walks through data of ChEMBL document CHEMBL3988442, “University of Dundee, Small-Polar-MMV Screening Library” (2021).

In this test the target is AMP-activated protein kinase, AMPK (Homo sapiens) (UniProt P54646+O43741+P54619+Q9UGJ0+Q9Y478+Q13131+Q9UGI9). As to the kind of experiment: AMP-dependent Kinase enzyme assay. An in vitro enzyme assay that detects ADP turnover that is directly proportional to AMPK activity. This uses naive AMPK that is activated during the assay with MK-8722. The test is classed as functional. Set-up: scale not given: direction of the effect not stated beside the values. Conditions: 30 µM.
In the case of `CCN(CC)C(CNC(=O)c1cccnc1-n1cncn1)c1ccsc1` (centres undefined), the Percent Effect was 5%.

On to `CN1C[C@@H]2CC[C@H](CC1=O)N2C(=O)c1ccc(-c2ccccc2)[nH]c1=O`, for which the Percent Effect was found to be 12.5%.

`CCCn1ccnc1-c1cccc(NC2CCOC2)c1` (centres undefined): the Percent Effect was determined as 1.21%.

On to `COC1CCN(c2ccc(F)cc2CN(C)S(C)(=O)=O)CC1`, for which the Percent Effect was 6.29%.

As to `CN(C)CCC1CCN(c2cc(N3CCCC3CO)ncn2)CC1` (centres undefined), the Percent Effect was -6.25%.

As for `CCCc1nnc(N2CCC(N3CCN(CCO)CC3)CC2)o1`, the Percent Effect was -0.32%.

With `COC(=O)c1ccc(N(C(=O)c2cscn2)C(C)C)c(C)c1`, the Percent Effect is -0.314%.

As for `N#Cc1cccc(N2CCCC(CO)(CCOc3ccccc3)C2)n1` (centres undefined), the Percent Effect came out at 3.31%.

For the compound `COCc1cc(N(C)Cc2cc(C(C)(C)C)n[nH]2)ncn1`, the Percent Effect was -7.3%.

Consider `O=C(C1CCOC1)N1CCN(CC2CC2)c2ccccc21` (centres undefined), for which the Percent Effect turned out to be 5.43%.

In the case of `CCc1ncc2c(n1)CN(c1cc(NC3CC3)nc(N)n1)C2`, the Percent Effect is -118%.

For the compound `CCC(C)C(=O)Nc1ccc(CCN2CCOCC2)cc1` (centres undefined), the Percent Effect was 11.3%.

For the compound `Cc1cc(C2CCCN(Cc3cccnc3)C2)n[nH]1` (centres undefined), the Percent Effect is -0.765%.

`CCC(CO)NC(=O)c1cc(COc2ccc(OC)cc2Cl)[nH]n1` (centres undefined): the Percent Effect was -8.13%.

Consider `CC(NC(=O)N1CCCC1)c1ccc(S(N)(=O)=O)cc1` (centres undefined), for which the Percent Effect was determined as 9.72%.

On to `O=S(=O)(Cc1nc(C2CC2)no1)c1ccccc1F`, for which the Percent Effect stood at 1.42%.

On to `CC(C)N(CCO)C(=O)c1cc(COc2ccc3c(c2)CCCC3)on1`, for which the Percent Effect is -2.41%.

For `CC(C)c1nn(C)cc1CNCc1ccnc(N(C)C)c1`, the Percent Effect is -4.28%.

For the compound `Cc1nn(C)c(C)c1C1CCCN1C(=O)c1ccc(C(N)=O)s1` (centres undefined), the Percent Effect was -0.19%.

For the compound `CCN1CCN(c2ncnc3c2CCN(C(=O)C2CC2)C3)CC1`, the Percent Effect is -7.12%.

As for `CC1(c2nccs2)CCN(C(=O)CCN2CCOCC2)CC1`, the Percent Effect was determined as 10.7%.

Turning to `COC(=O)N1CCCCC1C(=O)N1CCCN(c2ccnc(C)c2)CC1` (centres undefined), the Percent Effect is -3.17%.

In the case of `Cc1ccnc(C2COCCN2C)n1` (centres undefined), the Percent Effect is 26%.

`CN(CCc1ncnn1-c1ccccc1Cl)C1CCS(=O)(=O)C1` (centres undefined): the Percent Effect was -10%.

In the case of `Cc1noc(C)c1CCCNC(=O)Nc1ccc2c(c1)CC(=O)N2`, the Percent Effect was 33.6%.

As for `CCc1ccc(C(=O)NC2CCCN(c3ccn(C)n3)C2=O)o1` (centres undefined), the Percent Effect is -0.669%.

Regarding `CN1CCC(Nc2cc(Cl)ccc2OCC(F)(F)F)C1=O` (centres undefined), the Percent Effect was -5.49%.

As to `Cc1cc(C)c(CNc2cnn(CC(O)CN(C)C)c2)c(C)c1` (centres undefined), the Percent Effect is -45.6%.

Take `O=C(NC1CCCC1)N1C[C@H]2CN(c3ccccn3)C[C@@]2(C(=O)O)C1`: the Percent Effect was found to be 3.09%.

With `CCSc1cc(C(=O)N(C(C)C)C2CC2)ccn1`, the Percent Effect was found to be 0.102%.

Regarding `Clc1cc(NCc2nccs2)nc2[nH]ccc12`, the Percent Effect is 15.1%.

For `COCCN(Cc1sccc1C)C(=O)COc1cccnc1`, the Percent Effect is -3.19%.

For `CCN(CC)S(=O)(=O)CC(=O)Nc1ccsc1`, the Percent Effect came out at 2.3%.

In the case of `CC(C)n1cnnc1SCCN(C)c1ccccc1`, the Percent Effect stood at 8.44%.

On to `Cc1noc(C)c1CC(=O)N[C@@H]1CC[C@@H](Oc2ccccc2)[C@@H]1O`, for which the Percent Effect turned out to be 5.13%.

Consider `O=C(Nc1ccc2c(c1)C(=O)NC2=O)c1cccs1`, for which the Percent Effect is 16.2%.

As to `CCc1nc(NC(=O)Cc2csc(-c3nnc[nH]3)n2)sc1C`, the Percent Effect was found to be 3.13%.

`CCc1noc(C)c1C(=O)N1CCC2(CCCN(CC(C)(C)C)C2=O)C1` (centres undefined): the Percent Effect was 7.67%.

Consider `Cc1c(F)cccc1S(=O)(=O)N(C)CC(C)O` (centres undefined), for which the Percent Effect amounted to 1.59%.
